Screening results deposited in PubChem BioAssay by The Scripps Research Institute Molecular Screening Center.
Most compounds without a hit are left out; they make up all but 4.8% or so of the library.
DAX1 inh-1: inhibits human nuclear receptor DAX1. hit rate 0.99% among 340,000. HEK293 Gal4-DAX1 luciferase reporter, luminescence. inhibition, % at 6.75 µM. AID 504766. P51843;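 active means inhibition above the mean over all tested compounds plus 3 SD, cut at about 4.2% in these data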;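 further: 0% = DAX1-transfected cells with DMSO and 100% = empty-vector control cells with DMSO; inhibition shows as a rise in luminescence from relieved DAX1 repression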
hcDAF12 agonist: activators of H. contortus DAF-12 nuclear receptor. HEK293 hcDAF-12 lit1-tk-luc reporter, luminescence; 0% DMSO, 100% Δ7-dafachronic acid. activation, % at 6.8 µM. hit rate 1.4% among 370,000;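 active means activation above the mean of all tested compounds plus 3 SD, cut at about 5.5% in these data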;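 further: 100% = response to 3 µM Δ7-dafachronic acid high control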
hgDAF-12 ag: agonists of H. glycines DAF-12 nuclear receptor | HEK293 GAL4-hgDAF12 UAS-luciferase reporter, agonist luminescence; normalized to butyrate control | activation, % at 6.8 µM | hit rate 1.8% among 370,000 | AID 687014;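 active means activation above a cutoff set at the mean of all screened compounds plus 3 SD, cut at about 10% in these data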;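 further: 0% = DMSO wells and 100% = sodium butyrate wells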
SMARCA2 activ: activators of SMARCA2 function; MG213 cells, MMTV-luciferase reporter, dexamethasone, overnight; activation, % at 9.1 µM; hit rate 1% among 370,000; AID 652017; in the data active means activation above about 7.8%;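 further: 0% = vehicle wells and 100% = reference activator wells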
DAX1 inh-2: blocks DAX1 repression of SF-1 activated StAR promoter. HEK293T StAR-luciferase reporter, SF-1/DAX-1 repression relief. inhibition, % at 6.8 µM. hit rate 1.1% among 370,000;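 active means inhibition above the mean over all tested compounds plus 3 SD, cut at about 3.6% in these data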;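 further: 0% = DAX-1 cells with DMSO and 100% = cells lacking DAX-1 with DMSO; higher inhibition means more luminescence from relief of DAX-1 repression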
ssDAF-12 act: activates DAF-12 receptor from parasite S. stercoralis. hit rate 1% among 370,000. AID 652126. activation, % at 6.8 µM. HEK293 ssDAF-12/GRIP1 lit1-tk-luc reporter, luminescence; % of 3 µM dafachronic acid response;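 active means activation above the mean over all tested compounds plus 3 SD, cut at about 0.9% in these data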;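 further: 0% = DMSO-only wells and 100% = 3 µM delta7-dafachronic acid wells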
LXR ag: LXR-beta agonism as hcDAF-12 counter-screen. HEK293 Gal4-LXR tk-luc reporter, luminescence, 24 h; normalized: DMSO 0%, positive control 100%. shares compounds with hcDAF12 agonist. 3,400 tested, under 10 active. AID 743027. activation, % at 6.8 µM;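 active means mean percent activation of the reporter above a cutoff set as the average over tested compounds plus their standard deviation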
Target sequence (P55055 whole entry, looked up, the tested form may be a part): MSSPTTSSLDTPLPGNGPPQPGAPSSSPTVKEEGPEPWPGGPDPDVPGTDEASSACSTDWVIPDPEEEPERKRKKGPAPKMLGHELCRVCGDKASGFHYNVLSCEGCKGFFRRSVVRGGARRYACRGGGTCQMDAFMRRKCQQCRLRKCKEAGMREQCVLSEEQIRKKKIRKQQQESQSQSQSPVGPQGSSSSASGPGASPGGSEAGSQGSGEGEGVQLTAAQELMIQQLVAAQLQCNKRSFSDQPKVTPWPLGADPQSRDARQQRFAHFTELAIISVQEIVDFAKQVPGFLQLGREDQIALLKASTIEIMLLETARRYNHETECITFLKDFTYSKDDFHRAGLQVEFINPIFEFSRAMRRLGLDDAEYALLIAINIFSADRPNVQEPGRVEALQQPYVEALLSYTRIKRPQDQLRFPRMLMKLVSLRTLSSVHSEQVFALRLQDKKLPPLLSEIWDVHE
hcDAF12 ag: confirmation of H. contortus DAF-12 agonists. shares compounds with hcDAF12 agonist. HEK293 hcDAF-12 lit1-tk-luc reporter, luminescence; % of Δ7-dafachronic acid response. activation, % at 6.8 µM. hit rate 61% among 3,400;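 active means mean activation across triplicate tests above the threshold derived from the earlier primary screen, cut at about 5.5% in these data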;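 further: 0% = DMSO only wells and 100% = 3 µM Δ7-dafachronic acid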
hgDAF12 conf: hgDAF-12 agonism, confirmation assay | shares compounds with hgDAF-12 ag | HEK293 GAL4-hgDAF12 luciferase reporter, agonist mode; percent of butyrate response | activation, % at 6.8 µM | hit rate 80% among 3,300;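 active means mean activation over triplicate wells above the hit cutoff derived from the earlier primary screen, cut at about 11% in these data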;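 further: 0% = DMSO low control and 100% = 2 mM sodium butyrate high control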
LXR ag 2: activates human LXR-beta, counter-screen for DAF-12 agonists; shares compounds with hgDAF-12 ag; HEK293 Gal4-LXR luciferase reporter, 24 h; activation, % at 6.8 µM; 3,300 tested, under 10 active; AID 743051;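 active means mean activation of the triplicate above a set limit carried over from the primary screen, none filed active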
Numbers without * were called inactive; . = no result given.

SMILES	DAX1 inh-1	hcDAF12 agonist	hgDAF-12 ag	SMARCA2 activ	DAX1 inh-2	ssDAF-12 act	LXR ag	hcDAF12 ag	hgDAF12 conf	LXR ag 2
O=C(Nc1ccc2ccccc2n1)c1ccccc1Br	1	16*	19*	1	2	3.8*	1	9.5*	18*	1
Cc1ccc(C(=O)Nc2ccc3ccccc3n2)cc1	1	8.2*	15*	1	3	2.7*	2	8.4*	21*	1
COc1ccccc1C(=O)NNC(=O)c1ccccc1	6.0*	10*	7	8	2	1.0*	1	11*	.	.
Cc1nonc1CN(C)C(=O)c1cc(COc2ccc(F)cc2Cl)on1	-1	-3	4	8	0	-1	.	.	.	.
O=C(NC(=S)Nc1ccc(O)cc1)C1CCCC1	1	3	4	1	0	-1	.	.	.	.
O=C(NCCc1ccccc1)c1ccccc1F	0	6.7*	15*	6	3.8*	0	1	4	14*	1
Cc1ccc(N2C(=O)c3ccccc3NC2(C(=O)O)c2ccccc2)cc1Cl (configuration not stated)	4.8*	9.9*	19*	2	2	0	0	3	12*	0
O=C(CSCC(=O)NCc1ccco1)NCc1ccco1	1	-2	0	0	-1	-1	.	.	.	.
O=C(C=Cc1ccccc1)c1c[nH]c2ccccc2c1=O	-5	0	0	5	-5	-1	.	.	.	.
O=C(COc1ccccc1Br)Nc1ccc2c(c1)OCCCO2	4	4	15*	5	2	0	.	.	14*	1
CCc1ccc(NC(=O)COc2ccc(F)cc2C(=O)c2cnn(-c3ccccc3)c2)cc1	2	12*	18*	-1	2	1	0	7.8*	7	0
Cc1ccc(-n2c(SCc3cccc(F)c3)nnc2-c2cccc(C)c2)cc1	.	-1	-1	-7	-1	-2	.	.	.	.
CCOC(=O)c1sc(=NC(=O)c2ccc(C)c(C)c2)n(C)c1C	-1	0	4	3	0	0	.	.	.	.
COc1cc(C(=O)N2CCC(N3CCN(C)CC3)CC2)ccc1Nc1ncc2c(n1)N(C)c1ccccc1C(=O)N2C	.	6.8*	-5	8	3.7*	0	0	6.4*	.	.
COCCNC(=O)c1c(N)[nH]c(C(=O)c2ccc(Br)cc2)c1-c1c(OC)ccc2ccccc12	.	-2	2	.	.	-1	.	.	.	.
CCCCc1nc2cc(C(=O)N3CCC(OC)CC3)ccc2o1	2	3	3	3	1	-1	.	.	.	.
Cc1nnc(NC(=O)c2csc3c2CCCC3)s1	.	-1	8	0	0	-1	.	.	.	.
O=C(NN/C(=N/S(=O)(=O)c1ccc(Cl)cc1)c1ccccc1)c1ccc(O)cc1	0	-1	16*	7	3	0	.	.	9	0
COc1ccc(C(=O)O/N=C(\N)c2ccccc2)cc1	1	8.7*	14*	1	3	1.9*	2	6.7*	18*	1
O=c1c(-c2cc3ccccc3o2)[n+]([O-])c2ccccc2n1OCc1ccccn1	4	15*	18*	5	4.3*	2.2*	1	9.7*	21*	1
C[C@@H]1ON(C)[C@H]2C[C@H]3c4cc(N5CCN(C)CC5)ccc4CCN3C[C@@H]12	.	1	8	3	1	-1	.	.	.	.
CN1C(=O)C(c2cn(C)c3ccccc23)(c2cn(C)c3ccccc23)c2cc(F)ccc21	.	3	14*	0	-1	2.4*	.	.	2	0
COc1cc(CNCCc2ccc(F)cc2)ccc1OCc1ccc(Cl)nc1	0	1	2	-7	0	-1	.	.	.	.
Cc1ccccc1C(=O)NC1CCCCN(Cc2cccc(F)c2)C1=O (configuration not stated)	.	2	-1	-1	0	-1	.	.	.	.
O=S1(=O)c2ccc(Br)cc2OC[C@H](Cc2ccccc2)N1Cc1cn(Cc2ccc(Cl)cc2)nn1	.	1	3	-2	-1	-1	.	.	.	.
SMILES	DAX1 inh-1	hcDAF12 agonist	hgDAF-12 ag	SMARCA2 activ	DAX1 inh-2	ssDAF-12 act	LXR ag	hcDAF12 ag	hgDAF12 conf	LXR ag 2
Oc1ccccc1-c1nnc(COc2ccccc2)o1	2	2	14*	0	1	0	.	.	8	0
Cc1ccc(-n2nc3c(Cl)nnc(C)c3c2C)cc1	-1	0	-1	-3	0	-2	.	.	.	.
O=C(O)C1CCCN1C(=O)c1cccc(Cl)c1 (configuration not stated)	.	2	-2	2	0	-1	.	.	.	.
Cc1ccc2nc(-c3ccccc3)c(Cc3cccc(F)c3)n2c1	.	8.7*	14*	4	2	1	0	5	4	0
Cc1nc(-c2ccc3c(c2)OCCCO3)cs1	3	6.6*	13*	5	2	0	1	5	18*	1
Cn1c(NCc2c[nH]c3ccccc23)nc2ccccc21	2	16*	16*	2	2	1.7*	1	15*	25*	1
COc1ccc(-c2nnc(SCC(=O)N/N=C\C=C/c3ccco3)n2-c2ccc(C)cc2)cc1	.	-3	-2	-2	-1	-1	.	.	.	.
O=C(NCc1ccc(Cl)cc1)c1cc2ccccn2n1	1	2	5	-4	0	0	.	.	.	.
CCCCOc1ccc(C(=O)N2CCC(C)CC2)cc1	-1	-1	1	-2	-1	-1	.	.	.	.
O=S(=O)(c1ccccc1)n1ccc2ccccc21	0	2	0	-2	0	0	.	.	.	.
COc1ccc(C(=O)Cn2c(=N)n(C)c3ccccc32)cc1	4.5*	14*	18*	5	3	1.7*	1	9.1*	19*	1
CCc1c(C)nc(SCC(=O)c2cccs2)c(C#N)c1C	2	8.2*	6	8	2	1	1	8.7*	.	.
